Measurements: PubChem BioAssay (NCI)
About 83,000 compounds went through this panel and 20% of them were active in at least one assay; those are over-represented in the sample as a whole.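 Cells were grown in 96-well plates and exposed to the test compound at a single concentration for 48 hours; results are reported as percent growth, with values below 10 considered active.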 Active and inactive are the calls of the source.

What was measured:
Test in all cases: NCI-60 one-dose screen, 48 h (100 = growth as untreated, 0 = no growth, -100 = all killed)
Conditions in all cases: 10 µM unless noted
[1] = tested on: DU-145 prostate
[2] = tested on: K-562 leukemia
[3] = tested on: MALME-3M melanoma
[4] = tested on: MDA-MB-231 breast
[5] = tested on: RXF 393 renal
[6] = tested on: SF-268 CNS
[7] = tested on: SF-295 CNS
[8] = tested on: SF-539 CNS
[9] = tested on: UACC-257 melanoma
[10] = tested on: M14 melanoma
[11] = tested on: HT29 colon
[12] = tested on: SNB-75 CNS
[13] = tested on: SNB-19 CNS
[14] = tested on: U251 CNS
[15] = tested on: SK-MEL-5 melanoma
[16] = tested on: UACC-62 melanoma
[17] = tested on: LOX IMVI melanoma
[18] = tested on: SK-MEL-28 melanoma
[19] = tested on: PC-3 prostate

Measured: growth

Oc1c(Br)c(Br)c(O)c(Br)c1Br
inactive: [1] 112% | [3] 56.5% | [4] 116% | [5] 12.5% | [6] 108% | [7] 107% | [8] 119% | [9] 117% | [10] 110% | [11] 129% | [12] 120% | [13] 106% | [14] 114% | [15] 102% | [16] 93.3% | [17] 90.9% | [18] 92.8%
active: [2] 7.81%

NC1=CC(=O)c2ccccc2C1=O
inactive: [1] 63.8% | [2] 92.6% | [3] 38.8% | [4] 82.1% | [5] 100% | [6] 95.6% | [7] 69% | [8] 106% | [9] 69% | [10] 83% | [11] 94.7% | [12] 89.2% | [13] 96.3% | [14] 66.7% | [19] 55.6% | [15] 22.9% | [16] 60.8% | [17] 24.5% | [18] 103%

CCN(CC)CCOc1ccc(-c2nc3cc(Cl)ccc3s2)cc1
active: [2] -99.1% | [4] -44.8% | [7] -71.5% | [8] -15.5% | [9] -36.2% | [10] -75.4% | [11] -100% | [12] -0.875% | [14] -3.49% | [19] 4.44% | [15] -38.5% | [16] -86.9% | [17] -86.5% | [18] -79.7%
inactive: [1] 12% | [3] 28.7% | [5] 29.8% | [6] 16.5% | [13] 40.7%

C[n+]1c(/C=C/c2ccc([N+](=O)[O-])cc2)ccc2ccccc21
inactive: [1] 104% | [2] 88.7% | [3] 90.9% | [4] 115% | [5] 92.9% | [6] 102% | [7] 100% | [8] 103% | [9] 106% | [10] 101% | [11] 104% | [12] 92.5% | [13] 108% | [19] 90% | [15] 97.9% | [16] 95.6% | [17] 92.3%

CC1OC2CC(=O)OC2C2=C1C(=O)c1c(O)cccc1C2=O (stereo not given)
active: [1] -98.3% | [2] -7.94% | [3] -77.4% | [4] -65.9% | [5] -96.4% | [6] -92.9% | [7] -8.69% | [8] -89.5% | [9] -78.5% | [10] -87.7% | [11] -51.8% | [12] -100% | [14] -44.8% | [15] -100% | [16] -89.4% | [18] -93.5%
inactive: [13] 15.9%

O=C(O)c1ccc2c3c(ncnc13)-c1ccccc1C2=O
active: [1] -100% | [3] -68.6% | [10] -59% | [15] -69.3%
inactive: [2] 74.5% | [4] 89.6% | [5] 73.5% | [6] 90% | [7] 62.3% | [8] 63.1% | [9] 37.8% | [11] 59.2% | [12] 20.2% | [13] 38.1% | [14] 60.6% | [19] 55.5% | [16] 12.6% | [17] 21.5% | [18] 29.8%

Oc1c(Br)cc(Cl)cc1C(c1cc(Cl)cc(Br)c1O)C(Cl)(Cl)Cl
active: [3] -0.8% | [4] -11.3% | [7] 9.03% | [19] 1.63% | [15] -64.6%
inactive: [1] 31.1% | [2] 13.7% | [5] 12% | [6] 21.9% | [8] 30.8% | [9] 33% | [10] 31.4% | [11] 10.1% | [12] 68.1% | [13] 24.7% | [14] 15.2% | [16] 13.3% | [17] 34.3% | [18] 38.1%

Cc1ccc2nc(-[n+]3cc4ccccc4cc3C)ccc2c1
active: [15] -27.5%
inactive: [1] 53.6% | [2] 39.1% | [3] 44.2% | [4] 54.8% | [5] 91.2% | [6] 39.5% | [7] 33.3% | [8] 43.8% | [9] 11.4% | [10] 43.1% | [11] 14.5% | [12] 34.5% | [13] 27.2% | [19] 17.5% | [16] 30.7% | [17] 46.6% | [18] 43.1%

N#CC1C(=O)SC2c3ccccc3C(=O)c3ccccc3C12 (stereo not given)
inactive: [1] 107% | [2] 94.9% | [3] 101% | [4] 98% | [5] 101% | [6] 101% | [7] 113% | [8] 114% | [9] 101% | [10] 109% | [11] 97.7% | [12] 96.3% | [13] 99.4% | [14] 92% | [19] 82.1% | [15] 97.2% | [16] 89.2% | [17] 95.3% | [18] 112%
